# Activity calls are given as the source filed them. How the source made its calls: active means hit-call score of the fitted dose curve at least 0.9, where 1 is the maximum; inactive means score below 0.9.
# Assays:
# Details in all cases: mRNA level, 48 h; actives raise or lower the signal
# [1] = read-out: Protein phosphatase 2A (PPP2R4), PTPA (gene 5524); assay: LTEA_HepaRG_PPP2R4: Life Technologies and Expression Analysis (LTEA) Assay for Protein phosphatase 2A (PPP2R4) using HepaRG (AID 2283522)
# How it was run: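 Gene-expression endpoint in HepaRG hepatic cells: 48 h treatment across eight half-log concentrations up to 100 uM in 0.5% DMSO. PPP2R4 mRNA by qRT-PCR, normalized to three endogenous control genes.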
# [2] = read-out: Phosphatase and tensin (PTEN), PTEN (gene 5728); assay: LTEA_HepaRG_PTEN: Life Technologies and Expression Analysis (LTEA) Assay for Phosphatase and tensin (PTEN) using HepaRG (AID 2283523)
# How it was run: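 Differentiated human HepaRG cells, plated 48 h then switched to serum-free induction medium, were exposed in duplicate for 48 h to eight half-log concentrations up to 100 uM in 0.5% DMSO. PTEN mRNA measured by TaqMan qRT-PCR, normalized to ACTB/GAPDH/POLR2A, bidirectional fit versus DMSO.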
# [3] = read-out: solute carrier (SLC22A1), SLC22A1 (gene 6580); assay: LTEA_HepaRG_SLC22A1: Life Technologies and Expression Analysis (LTEA) Assay for solute carrier (SLC22A1) using HepaRG (AID 2283524)
# How it was run: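 Human HepaRG cells were plated 48 h, switched to serum-free induction medium, then exposed in duplicate for 48 h to 8-point half-log series from 100 uM in 0.5% DMSO. SLC22A1 mRNA measured by qRT-PCR, normalized to ACTB/GAPDH/POLR2A, fitted bidirectionally versus DMSO.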
# [4] = read-out: Pyruvate Dehydrogenase Kinase 4 (PDK4), PDK4 (gene 5166); assay: LTEA_HepaRG_PDK4: Life Technologies and Expression Analysis (LTEA) Assay for Pyruvate Dehydrogenase Kinase 4 (PDK4) using HepaRG (AID 2283525)
# How it was run: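 Differentiated human HepaRG cells, pre-cultured 48 h, were exposed in duplicate for 48 h in serum-free induction medium to eight half-log concentrations up to 100 uM in 0.5% DMSO. PDK4 mRNA was quantified by qRT-PCR, normalized to ACTB, GAPDH and POLR2A, bidirectional fitting versus DMSO.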
# [5] = read-out: NAD(P)H dehydrogenase [quinone] 1 (NQO1), NQO1 (gene 1728); assay: LTEA_HepaRG_NQO1: Life Technologies and Expression Analysis (LTEA) Assay for NAD(P)H dehydrogenase [quinone] 1 (NQO1) using HepaRG (AID 2283526)
# How it was run: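 Human HepaRG hepatic cells received chemicals for 48 h in serum-free induction medium with 0.5% DMSO, up to 100 uM. Expression was assessed by TaqMan qRT-PCR against housekeeping controls and fitted bidirectionally against DMSO.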
# [6] = read-out: Nuclear factor erythroid 2-related factor 2 (Homo sapiens) (UniProt Q16236); assay: LTEA_HepaRG_NFE2L2: Life Technologies and Expression Analysis (LTEA) Assay for Nuclear factor erythroid 2-related factor 2 (NFE2L2) Transcription Factor using HepaRG (AID 2283527)
# How it was run: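 Differentiated human HepaRG cells in serum-free induction medium were exposed for 48 h to eight concentrations (top 100 uM, half-log dilutions, 0.5% DMSO), in duplicate. NFE2L2 mRNA was quantified by TaqMan qRT-PCR, normalized to ACTB, GAPDH and POLR2A, with bidirectional fitting versus DMSO.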
# [7] = read-out: succinate dehydrogenase complex iron sulfur subunit B (SDHB), SDHB (gene 6390); assay: LTEA_HepaRG_SDHB: Life Technologies and Expression Analysis (LTEA) Assay for succinate dehydrogenase complex iron sulfur subunit B (SDHB) using HepaRG (AID 2283528)
# How it was run: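 HepaRG cells (~100,000/well, plated 48 h) exposed in duplicate for 48 h in serum-free induction medium to 8-point half-log series from 100 uM in 0.5% DMSO; mRNA by qRT-PCR normalised to ACTB, GAPDH, POLR2A; bidirectional fit versus DMSO.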
# [8] = read-out: Signal transducer and activator of transcription 3 (Homo sapiens) (UniProt P40763); assay: LTEA_HepaRG_STAT3: Life Technologies and Expression Analysis (LTEA) Assay for Signal transducer and activator of transcription (STAT3) using HepaRG (AID 2283529)
# How it was run: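 Differentiated human HepaRG cells in serum-free induction medium were exposed in duplicate for 48 h to eight half-log concentrations up to 100 uM in 0.5% DMSO. STAT3 mRNA was quantified by TaqMan qRT-PCR, normalized to ACTB, GAPDH and POLR2A, and fitted bidirectionally against DMSO.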
# [9] = read-out: solute carrier (SLCO1B1), SLCO1B1 (gene 10599); assay: LTEA_HepaRG_SLCO1B1: Life Technologies and Expression Analysis (LTEA) Assay for solute carrier (SLCO1B1) using HepaRG (AID 2283530)
# How it was run: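 Human HepaRG cultures treated for 48 h with an eight-concentration half-log series topping at 100 uM; SLCO1B1 measured by qRT-PCR and fitted bidirectionally relative to DMSO.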
# [10] = read-out: sulfotransferase 2A1 (SULT2A1), SULT2A1 (gene 6822); assay: LTEA_HepaRG_SULT2A1: Life Technologies and Expression Analysis (LTEA) Assay for sulfotransferase 2A1 (SULT2A1) using HepaRG (AID 2283531)
# How it was run: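 Gene-expression endpoint in a human liver cell line: SULT2A1 mRNA change after 48 h chemical treatment, curves fitted in both directions relative to 0.5% DMSO vehicle. Concentrations spanned eight half-log steps from 100 uM.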
# [11] = read-out: Transforming Growth Factor (TGFA), TGFA (gene 7039); assay: LTEA_HepaRG_TGFA: Life Technologies and Expression Analysis (LTEA) Assay for Transforming Growth Factor (TGFA) using HepaRG (AID 2283532)
# How it was run: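 Differentiated human HepaRG cells, plated 48 h then switched to serum-free induction medium, were exposed in duplicate for 48 h to 8-point half-log series from 100 uM in 0.5% DMSO. TGFA mRNA measured by qRT-PCR, normalized to ACTB/GAPDH/POLR2A, bidirectional fit versus DMSO.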
# [12] = read-out: Transforming Growth Factor (TGFB1), TGFB1 (gene 7040); assay: LTEA_HepaRG_TGFB1: Life Technologies and Expression Analysis (LTEA) Assay for Transforming Growth Factor (TGFB1) Transporter using HepaRG (AID 2283533)
# How it was run: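 Eight-point concentration-response (max 100 uM, half-log) in HepaRG under serum-free induction conditions, 48 h. TGFB1 mRNA by qRT-PCR, housekeeping-normalized.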
# TIMP1, TIMP1 (gene 7076) = assay: LTEA_HepaRG_TIMP1: Life Technologies and Expression Analysis (LTEA) Assay for TIMP1 using HepaRG (AID 2283534)
# How it was run: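 TIMP1 induction or repression in HepaRG cells after 48 h chemical exposure (eight concentrations, highest 100 uM), assessed by normalized qRT-PCR with bidirectional fitting to DMSO controls.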
# [13] = read-out: Tumor necrosis factor receptor 1 (TNFRSF1A), TNFRSF1A (gene 7132); assay: LTEA_HepaRG_TNFRSF1A: Life Technologies and Expression Analysis (LTEA) Assay for Tumor necrosis factor receptor 1 (TNFRSF1A) using HepaRG (AID 2283535)
# How it was run: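 Assay uses 48 h chemical treatment of differentiated HepaRG monolayers, tested in duplicate at eight concentrations from 100 uM downward in 0.5% DMSO. mRNA is normalized to ACTB, GAPDH and POLR2A, with induction or suppression fitted relative to vehicle.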
# [14] = read-out: Thyroid Hormone Responsive (THRSP), THRSP (gene 7069); assay: LTEA_HepaRG_THRSP: Life Technologies and Expression Analysis (LTEA) Assay for Thyroid Hormone Responsive (THRSP) using HepaRG (AID 2283536)
# How it was run: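 Differentiated human HepaRG cells were exposed in duplicate for 48 h in serum-free induction medium to eight concentrations (top 100 uM, half-log steps, 0.5% DMSO). Expression was quantified by TaqMan qRT-PCR, normalized to ACTB, GAPDH and POLR2A, with bidirectional fitting against DMSO.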
# [15] = read-out: UDP glucuronosyltransferase (UGT1A1), UGT1A1 (gene 54658); assay: LTEA_HepaRG_UGT1A1: Life Technologies and Expression Analysis (LTEA) Assay for UDP glucuronosyltransferase (UGT1A1) using HepaRG (AID 2283538)
# How it was run: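 Human liver HepaRG cultures receive test chemical for 48 h, up to 100 uM in 0.5% DMSO, with phenobarbital induction controls. UGT1A1 mRNA is measured by qRT-PCR and normalized to ACTB, GAPDH and POLR2A.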
# [16] = read-out: UDP glucuronosyltransferase (UGT1A6), UGT1A6 (gene 54578); assay: LTEA_HepaRG_UGT1A6: Life Technologies and Expression Analysis (LTEA) Assay for UDP glucuronosyltransferase (UGT1A6) using HepaRG (AID 2283539)
# How it was run: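 Measures mRNA change in HepaRG hepatic cells exposed 48 h to chemicals (eight-point, maximum 100 uM, 0.5% DMSO vehicle) in serum-free induction medium. Expression normalized to endogenous controls; DMSO served as negative control and baseline.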
# [17] = read-out: X-box binding protein 1 (XBP1), XBP1 (gene 7494); assay: LTEA_HepaRG_XBP1: Life Technologies and Expression Analysis (LTEA) Assay for X-box binding protein 1 (XBP1) using HepaRG (AID 2283540)
# How it was run: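 Eight concentrations (half-log, highest 100 uM, 0.5% DMSO) tested in duplicate on HepaRG cells over 48 h in serum-free induction medium; qRT-PCR of XBP1 normalised to ACTB, GAPDH, POLR2A.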
# Sequence of Signal transducer and activator of transcription 3 (Homo sapiens) (P40763 whole entry, looked up): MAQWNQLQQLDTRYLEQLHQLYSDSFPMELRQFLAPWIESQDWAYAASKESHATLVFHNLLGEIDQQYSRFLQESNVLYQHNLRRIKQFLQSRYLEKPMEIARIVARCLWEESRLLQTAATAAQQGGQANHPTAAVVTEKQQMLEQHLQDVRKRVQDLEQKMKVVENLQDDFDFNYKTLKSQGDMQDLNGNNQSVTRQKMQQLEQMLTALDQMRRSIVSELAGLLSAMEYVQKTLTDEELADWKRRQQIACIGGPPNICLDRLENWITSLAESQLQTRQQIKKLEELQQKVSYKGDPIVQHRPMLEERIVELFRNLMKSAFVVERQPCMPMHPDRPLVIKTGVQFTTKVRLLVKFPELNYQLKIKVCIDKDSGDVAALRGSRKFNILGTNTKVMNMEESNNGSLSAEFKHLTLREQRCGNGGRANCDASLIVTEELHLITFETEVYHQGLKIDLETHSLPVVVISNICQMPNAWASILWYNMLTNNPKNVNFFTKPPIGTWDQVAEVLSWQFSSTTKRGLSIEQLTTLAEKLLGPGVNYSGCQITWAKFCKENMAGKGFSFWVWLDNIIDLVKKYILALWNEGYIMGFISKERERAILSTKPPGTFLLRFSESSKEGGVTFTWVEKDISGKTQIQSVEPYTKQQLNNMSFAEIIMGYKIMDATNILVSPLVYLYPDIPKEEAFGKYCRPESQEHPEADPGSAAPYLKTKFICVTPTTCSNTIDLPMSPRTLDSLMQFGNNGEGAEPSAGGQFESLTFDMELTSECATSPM
# Sequence of Nuclear factor erythroid 2-related factor 2 (Homo sapiens) (Q16236 whole entry, looked up): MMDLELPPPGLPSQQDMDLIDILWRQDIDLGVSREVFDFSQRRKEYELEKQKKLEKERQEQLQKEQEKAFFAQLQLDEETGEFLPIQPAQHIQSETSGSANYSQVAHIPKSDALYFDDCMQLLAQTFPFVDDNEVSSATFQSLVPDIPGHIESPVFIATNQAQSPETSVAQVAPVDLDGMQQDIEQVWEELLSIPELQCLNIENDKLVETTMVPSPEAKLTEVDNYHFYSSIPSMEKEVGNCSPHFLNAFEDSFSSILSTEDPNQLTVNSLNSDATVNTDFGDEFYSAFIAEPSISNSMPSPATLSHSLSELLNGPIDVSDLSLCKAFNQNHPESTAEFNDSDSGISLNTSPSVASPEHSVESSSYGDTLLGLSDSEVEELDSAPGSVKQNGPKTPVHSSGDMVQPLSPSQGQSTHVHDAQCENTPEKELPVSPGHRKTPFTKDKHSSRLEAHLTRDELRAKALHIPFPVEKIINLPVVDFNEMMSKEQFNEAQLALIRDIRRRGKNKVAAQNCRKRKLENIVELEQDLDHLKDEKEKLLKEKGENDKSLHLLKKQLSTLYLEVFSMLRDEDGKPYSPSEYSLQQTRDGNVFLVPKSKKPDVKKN
smiles,measurement,setting,value
OC(c1ccc(Cl)cc1)(c1cncnc1)c1ccccc1Cl (stereo not drawn),AC50,[1],66.4 µM (active)
same,outcome,[2],inactive
same,AC50,[3],81.8 µM (active)
same,AC50,[4],75.9 µM (active)
same,outcome,[5],inactive
same,AC50,[6],44.6 µM (active)
same,outcome,[7],inactive
same,outcome,[8],inactive
same,AC50,[9],85.2 µM (active)
same,AC50,[10],77 µM (active)
same,AC50,[11],77.5 µM (active)
same,AC50,[12],50 µM (active)
same,AC50,"TIMP1, TIMP1 (gene 7076)",50 µM (active)
same,outcome,[13],inactive
same,AC50,[14],86.4 µM (active)
same,AC50,[15],91.1 µM (active)
same,AC50,[16],74.1 µM (active)
same,outcome,[17],inactive

# From PubChem BioAssay (EPA / NIEHS)
